# Most compounds without a hit are left out; they make up all but 9.8% or so of the library.
# HttQ103 aggreg – mutant huntingtin aggregation inhibition. PC12 HttQ103-GFP aggregates, Acumen cytometry, 40 h. Potency, µM (doses to about 46.1 µM), for the others: at the highest dose activity change, negative = inhibition, hits mostly inhibitors. 220,000 tested, 1.1% active. AID 1688; active = well fitted curve in the direction sought with a large enough effect; inconclusive = small, poorly fitted or top-dose-only effect, or another doubt; inactive = no such curve, though single readings can be large; an effect the other way counts as inactive or inconclusive; also: potency is read from the fitted curve at half-maximal effect; % is scaled to controls: 0 for no effect and ±100 for the full control effect; nearly all actives have a fitted effect of over 60% in size
#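 Using laser scanning cytometry, GFP-positive aggregates were counted after lysis of PC12 cells induced with 100 nM tebufenozide to express HTT exon 1 Q103–GFP. Compounds were tested in titration.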
# CBFb-RUNX1 inh – blocks binding between human CBF-beta and RUNX1; Q01196+Q13951; AlphaScreen CBFb-His/RUNX1-biotin binding, biochemical; Potency, µM (series often up to 59.8 µM), for inactives: at the highest dose activity, negative = inhibition, actives largely listed as inhibitors; 230,000 tested, under 10 active; AID 1477; active = well fitted curve in the direction sought with a large enough effect; inconclusive = small, poorly fitted or top-dose-only effect, or another doubt; inactive = no such curve, though single readings can be large; an effect the other way counts as inactive or inconclusive; also: % of control where 0% means no effect
#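 Compounds were screened at multiple concentrations against a preformed CBF-beta(His)/RUNX1(biotin) complex (30 nM of each) for 15 min at room temperature, followed by 90 min with nickel and streptavidin beads and AlphaScreen reading.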
# JMJD2E inh – blocks human JMJD2E demethylase activity. B2RXH2. JMJD2E catalytic domain, FDH-coupled NADH fluorescence (FDH is formaldehyde dehydrogenase). Potency, µM (doses to about 57.1 µM), for the others: at the highest dose activity change, negative = inhibition, hits mostly inhibitors. 230,000 tested, 1.6% active;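 also: potency is read from the fitted curve at half-maximal effect; 0% = wells with enzyme and -100% = buffer wells without enzyme; nearly all actives have a fitted effect of over 50% in size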
# Target sequence (B2RXH2 1-337 limits assumed): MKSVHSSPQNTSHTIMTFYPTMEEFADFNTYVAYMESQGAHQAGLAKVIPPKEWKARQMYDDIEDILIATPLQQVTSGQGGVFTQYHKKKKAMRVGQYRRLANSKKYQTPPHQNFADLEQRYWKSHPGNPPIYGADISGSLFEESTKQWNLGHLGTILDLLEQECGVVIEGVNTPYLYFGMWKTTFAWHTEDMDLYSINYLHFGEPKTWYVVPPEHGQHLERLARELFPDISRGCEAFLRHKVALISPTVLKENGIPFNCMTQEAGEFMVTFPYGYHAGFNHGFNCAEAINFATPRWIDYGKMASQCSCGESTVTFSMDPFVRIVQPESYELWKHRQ
# HPGD inh – HPGD (human) dehydrogenase inhibition | 150,000 tested, 4.3% active | Potency, µM, for the others: top-dose activity change, negative = inhibition, most hits filed as inhibitors | P15428 | purified HPGD, NADH fluorescence kinetic, PGE2 substrate; also: potency is read from the fitted curve at half-maximal effect; % is scaled to controls: 0 for no effect and ±100 for the full control effect
# Target sequence (P15428 whole entry, looked up): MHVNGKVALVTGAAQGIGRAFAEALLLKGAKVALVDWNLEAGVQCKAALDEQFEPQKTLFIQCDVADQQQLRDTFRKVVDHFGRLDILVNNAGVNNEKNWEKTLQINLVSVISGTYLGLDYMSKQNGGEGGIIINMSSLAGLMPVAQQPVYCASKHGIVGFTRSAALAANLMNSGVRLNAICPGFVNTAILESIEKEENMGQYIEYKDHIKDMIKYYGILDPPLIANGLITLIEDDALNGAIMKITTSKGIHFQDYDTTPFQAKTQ
#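 20 nM HPGD preincubated 15 min at room temperature with compound in 50 mM Tris-HCl pH 8, 0.01% Tween 20. Started with 1 mM NAD+ and 30 uM prostaglandin E2; NADH fluorescence (360/450 nm) read 5 times over 30-s intervals, last minus first.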
# ALDH1A1 block – blocks purified human ALDH1A1 activity | P00352 | Purified ALDH1A1, NADH fluorescence, propionaldehyde substrate | Potency, µM (titrated, usually from 75.3 µM), without a hit: at the top dose activity, negative = inhibition, most hits filed as inhibitors | 220,000 tested, 7.3% active | AID 1030;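 also: potency is read from the fitted curve at half-maximal effect; plate controls were no enzyme wells and a reference inhibitor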
# HTT cytoprotect – cytoprotection in Huntington HTT-Q103 PC12 cell model; PC12 HTT-Q103 induced, cytoprotection, ATP luminescence, 40 h; Potency, µM (top dose mostly 56.4 µM), without a hit: cytoprotection (ATP increase), most hits filed as activators; 230,000 tested, 0.14% active; AID 1471; active = well fitted curve in the direction sought with a large enough effect; inconclusive = small, poorly fitted or top-dose-only effect, or another doubt; inactive = no such curve, though single readings can be large; an effect the other way counts as inactive or inconclusive; also: potency is read from the fitted curve at half-maximal effect; % of control where 0% means no effect; nearly all actives have a fitted effect of over 45% in size
#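 Stable PC12 Q103-GFP cells in serum-supplemented, phenol red-free DMEM; induction by tebufenozide at 100 nM final; compound dose series; cell viability quantified luminescently from ATP.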
# * hit, by the source's call; ? = inconclusive; nt = no result shown; [ ] = remark or other dose. Unless noted, calls follow the shape of the dose curve; as a rule, active = well fitted inhibition curve with a large enough effect (not every such curve was filed as active); inconclusive = small, poorly fitted or top-dose-only effect, or another doubt; inactive = no such curve, though single readings can be large or run the other way.
SMILES,HttQ103 aggreg,CBFb-RUNX1 inh,JMJD2E inh,HPGD inh,ALDH1A1 block,HTT cytoprotect
O=C(O)Cn1cc(/C=C2\SC(=O)N(c3ccccc3)C2=O)c2ccccc21,-13.6%[9.22 µM],-8.9%,1.9%,nt,22.4µM*,-11.3%[1.9 µM]
O=C(CN1CCCCC1)Nc1cccc(Oc2ccccc2)c1,-6.1%,1.4%,4.6%,28.2µM*,6.7%,-16.7%
CC(NC(=O)/C(C#N)=C1\N=C(NC(=O)c2ccco2)c2ccccc21)c1ccccc1 (stereo unspecified),27.7%[9.22 µM],-4.1%,43.0%,nt,nt,31.9%[10 µM]
O=[N+]([O-])c1ccc(NN=C2c3ccccc3Cc3ccccc32)c([N+](=O)[O-])c1,nt,nt,nt,-6.4%,-10.2%[13.5 µM],3.0%[10 µM]
Cc1ccc(-n2c(C)cc(C(=O)COc3cccnc3[N+](=O)[O-])c2C)cc1,?,-21.4%,-15.3%,-18.3%,?,21.4%[1.9 µM]
CCOc1ccc(NC(=S)Nc2cccc3cnccc23)cc1,-9.8%,-2.2%,?,-15.1%,31.6µM*,6.7%[1.9 µM]
COc1ccc(CSc2nnc(C)n2N)cc1Br,-3.7%,13.0%,0.8%,-5.3%,14.6%,-19.7%
CC(NC1CCCC1)C(=O)Nc1ccccc1-c1ccccc1 (stereo unspecified),-0.4%,-1.0%,-29.3%,-0.9%,?,-0.9%
Cc1ccccc1Nc1nc(-c2sc(NC(=O)c3ccccc3)nc2C)cs1,1.4%,-17.2%,?,?,20µM*,-32.0%
CC(Sc1nnc2ccccn12)C(=O)Nc1ccc2c(c1)OCCO2 (stereo unspecified),-9.8%,2.7%,-15.4%,nt,0.3%,-30.4%
CS(=O)(=O)c1[nH]nc(-c2ccccc2)c1C#N,-8.5%[9.22 µM],-1.5%,5.2%,nt,nt,18.9%[10 µM]
CCN(CC)S(=O)(=O)c1ccc2oc(C(=O)NCC3COc4ccccc4O3)c(C)c2c1 (stereo unspecified),?,4.5%,?,-23.8%,14.1µM*,-42.5%
COc1ccc(C(=O)NC(=S)N2CCC(C)CC2)cc1,16.0%,-1.3%,-2.1%,22.4µM*,?,-5.2%
COc1ccccc1CN(CC(=O)NCc1ccco1)C(=O)CNS(=O)(=O)c1ccc(C)cc1,-0.4%,-4.8%,1.3%,3.4%,22.4µM*,-18.0%[10 µM]
Cc1cc(NS(=O)(=O)c2ccc(NC(=S)NC(=O)c3ccc(C(C)(C)C)cc3)cc2)no1,19.7%,-11.8%,-6.4%,17.8µM*,12.6µM*,nt
Cc1ccccc1OCc1nc2ccccc2c(=O)n1NC(=O)c1ccco1,-12.0%,0.7%,4.4%,-11.5%,4.6%,31.9%[10 µM]
O=C1c2ccccc2-c2n[nH]c3cccc1c23,-8.2%,8.8%,?,-21.0%,3.16µM*,-58.2%
CC1(C)OC(=O)C(=CNc2cccc(O)c2)C(=O)O1,0.4%,3.9%,1.2%,-12.8%,?,-3.8%
CCOC(=O)C1=C(C)C(c2ccc(OC)cc2)NC(=S)N1 (stereo unspecified),?,0.7%,1.8%,-8.9%,2.24µM*,-29.1%
COc1cc(N=c2ssnc2Cl)c(OC)cc1Cl,-15.1%,-24.0%,12.6µM*,3.55µM*,1.58µM*,21.6%
CCOC(=O)c1ccc(-n2c(CN3CCC(C(N)=O)CC3)nc3ccc([N+](=O)[O-])cc3c2=O)cc1,6.9%,-19.4%,-1.0%,nt,8.91µM*,-4.5%
O=C(NCc1ccccc1)c1cc(-c2ccncc2)nc2ccc(S(=O)(=O)N3CCOCC3)cc12,12.4%,7.9%,5.3%,-22.5%,0.794µM*,nt
Cc1ccc(NC(=O)Nc2ccccc2)cc1[N+](=O)[O-],4.1%,10.8%,-4.1%,-19.6%,-14.5%,-16.1%[10 µM]
Cc1cccc(OCCSc2nc(N)cc(N)n2)c1,-6.0%[9.22 µM],-4.0%,-6.1%,nt,nt,19.8%[10 µM]
CC(NC(=O)CCl)c1ccc(Cl)c(Cl)c1 (stereo unspecified),22.4µM*,1.7%,-0.8%,0.8%,10µM*,-25.4%
CCCc1cc(C(=O)OC)c(NC(=O)CCCC(=O)O)s1,-9.2%[9.22 µM],0.3%,-5.3%,nt,8.1%,-9.8%

# Bioassay records: PubChem BioAssay, National Center for Advancing Translational Sciences (NCATS)
